Screening data deposited in PubChem by National Center for Advancing Translational Sciences (NCATS).
Rows were chosen to be rich in hits. Some 19% of all compounds tested hit in one or more screens of this group.
TDP1 cell CPT – DT40-hTDP1 cell growth loss with CPT; chicken DT40 Tdp1-/-;hTDP1 cells + 20 nM CPT, ATP luminescence, 48 h; Potency, µM (titrated, usually from 46.2 µM), hits mostly inhibitors; 420,000 tested, 12% active; AID 686979; also: nearly all actives have a fitted effect of over 55% in size
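Chicken DT40 Tdp1-/- cells complemented with human TDP1, 400 cells/well, exposed to compounds plus 20 nM camptothecin for at least 48 h at 37 C; viability read as ATP content by CellTiter-Glo luminescence.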
ELG1 DNA repair – blocks ELG1-dependent DNA repair in HEK293T cells; HEK293T ELG1-luciferase reporter, luminescence, 16 h; DNA damage induced by 5-fluorouridine; Potency, µM (top dose mostly 46.1 µM), actives largely listed as inhibitors; 330,000 tested, 2.3% active; also: nearly all actives have a fitted effect of over 55% in size
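Overnight (16 hr) co-exposure of 2,000 cells/well to 5-fluorouridine and compound at 37 °C preceded detection. Luciferase was quantified via ONE-Glo luminescence; loss of signal denotes inhibition.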
IL1B secr inh – blocks inflammasome-driven IL-1 beta release; activity change, % at 57.5 µM; THP-1 LPS/ATP IL-1B secretion, AlphaLISA, 16 h; hits give low values; 360,000 tested, 4.7% active; in the data active = activity change below about -50%; inconclusive = mostly about -30% to -49%
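THP-1 cells pretreated 1 hr with compounds (up to 57.5 uM final), then stimulated with LPS (250 ng/mL final) plus ATP (1.25 mM final); secreted IL-1B measured by AlphaLISA after 16 hr, decreased signal indicating inhibition.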
HT1080-NT tox – kills 2HG-producing HT-1080-NT fibrosarcoma cells; HT-1080-NT fibrosarcoma viability, CellTiter-Glo ATP luminescence, 48 h; Potency, µM (titrated, usually from 46.1 µM), usual class: cytotoxic; 360,000 tested, 1.6% active; AID 686970;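 also: NT is the 2HG producing partner of a matched IDH1 knockdown line; nearly all actives have a fitted effect of over 55% in size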
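Luminescent CellTiter-Glo readout after 48 hours of compound exposure at 37 degrees C defined viability of HT-1080-NT cells. Activity was normalized to DMSO wells and cell-free media wells; concentration-response curves were fitted and assigned curve classes.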
HT1080 IDH1KD tx – HT-1080 IDH1 knockdown cell toxicity (counter line); 360,000 tested, 2% active; HT-1080 IDH1 knockdown viability, ATP luminescence, 48 h; Potency, µM (series often up to 46.1 µM), most hits filed as cytotoxic
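CellTiter-Glo luminescence after 48 h compound exposure at 37 degrees C of IDH1-knockdown HT-1080 cells in 5% FBS RPMI. %Activity scaled between DMSO wells and cell-free media wells, with curves fitted and assigned curve classes.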
DT40 TDP1 no CPT – qHTS for Inhibitors of human tyrosyl-DNA phosphodiesterase 1 (TDP1): qHTS in cells in absence of CPT. DT40 Tdp1-/- hTDP1 cells, no CPT, ATP luminescence, 48 h. Potency, µM (doses to about 46.2 µM), most hits filed as inhibitors. 420,000 tested, 15% active; also: nearly all actives have a fitted effect of over 55% in size
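No-CPT arm: Tdp1-/-;hTDP1 DT40 cells (400/well) plus compounds, incubated ≥48 hr at 37 °C. Readout CellTiter-Glo luminescence.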
A number is an active result; i = inactive; ? = inconclusive; nt = not tested or not shown; [ ] = another dose, or the depositor's remark. Unless noted, calls follow the shape of the dose curve; as a rule, active = well fitted curve in the direction sought with a large enough effect; inconclusive = small, poorly fitted or top-dose-only effect, or another doubt; inactive = no such curve, though single readings can be large; an effect the other way counts as inactive or inconclusive.

SMILES | TDP1 cell CPT | ELG1 DNA repair | IL1B secr inh | HT1080-NT tox | HT1080 IDH1KD tx | DT40 TDP1 no CPT
O=C(C1CC(=O)N(C2CCCC2)C1)N1CCN(c2ccccc2F)CC1 (stereo not drawn) | i | i | i | i | i | i
COc1ccc(C(=O)N2CCC3(CCN(Cc4ccccc4OC)CC3)CC2)cc1 | i | nt | nt | nt | nt | i
CN1CCc2c(sc(NC(=O)CSc3ccccc3)c2-c2nc3ccccc3s2)C1 | ? | nt | nt | nt | nt | 20.6µM
COc1cc2[nH]c(=O)c(C(=O)NCc3ccccc3Cl)c(O)c2cc1OC | 15µM | i | i | i | i | 18µM
CCCS(=O)(=O)NCc1c(C)ncc2c1CCN(C(=O)c1cccc(Cl)c1F)C2 | i[9.04 µM] | nt | nt | nt | nt | i
CCOC(=O)c1cccc(NC(=O)CSc2nc3ccccc3c(=O)n2CCOC)c1 | ? | 21µM | i | i | i | 21µM
O=C(CC1(O)C(=O)Nc2cc(Cl)cc(Cl)c21)c1ccncc1 (stereo not drawn) | ? | i | -100 | i | ? | ?
CC1(C(=O)NS(=O)(=O)c2cccs2)CCN1C(=O)CC1CCCC1 (stereo not drawn) | i | nt | i | i | ? | i
O=C(NCc1cccs1)c1cc(-c2ccccc2)nc2ccccc12 | 23.1µM | ? | i | i | i | 20.6µM
O=C(Nc1cc(C(F)(F)F)ccc1Cl)C(Sc1nnc(-c2cccs2)o1)c1ccccc1 (stereo not drawn) | i | i | i | i | i | i
C=CCC[C@@H](Cc1ccc(F)cc1)C(=O)OC[C@H](C)NC(=O)[C@@H](CC=C)CC(=O)N(CCO)Cc1ccccc1 | ? | ? | ? | i | i | 21µM
CCOC(=O)Cc1csc(NC(=O)c2cc(C)c(C)s2)n1 | ? | i | i | i | i | 23µM
C[C@@H]1CN([C@H](C)CO)C(=O)c2cc(NC(=O)C3CCCCC3)ccc2O[C@@H]1CN(C)Cc1ccncc1 | ? | i | i | i | i | i
O=C(CCS(=O)(=O)c1cc(Br)cc2c1N(C(=O)C1CC1)CC2)NCc1ccco1 | i | ? | i | i | i | ?
CCCc1nn2c(=O)cc(COC(=O)c3ccc(NC(=O)CCc4ccccc4)cc3)nc2s1 | i | nt | nt | nt | nt | i
COCc1cc(C)n(CC(=O)Nc2ccc(NC(C)=O)cc2)c(=O)c1C#N | i | nt | nt | nt | nt | i
COc1ccccc1CNC(=O)C1CCN(S(=O)(=O)c2ccc3c(ccn3C)c2)CC1 | i | nt | nt | nt | nt | ?
CCOc1ccccc1NC(=O)c1cnc(N2CCOCC2)c2ccccc12 | 21µM | nt | nt | nt | nt | 18µM
O=S1(=O)CCOC[C@H](CC2CCCCC2)N1Cc1ccc(Cl)cc1 | 2.8µM | i | i | i | i | 3.5µM
CCCOc1ccc(C2NC(=O)NC2=O)cc1 (stereo not drawn) | i | i | i | i | i | i
CCCCC(=O)Nc1sc2c(c1-c1nc3ccccc3s1)CCN(C(C)=O)C2 | nt | 18.4µM | nt | nt | nt | nt
O=C(NCc1cccc(Cl)c1)c1cccc2c(-c3cccnc3)coc12 | 16µM | nt | ? | i | i | ?
O=C(CSc1nnc(-c2ccco2)n1Cc1ccccc1)NCc1ccccc1 | i | 21µM | i | i | i | ?
COc1cccc(-c2nn(C)c3sc(C(=O)NCc4ccco4)cc23)c1 | 21µM | ? | -56 | i | ? | i
CC1(C)CCC(c2ccc(Cl)cc2)=C(CN2CCN(c3ccc(C(=O)NS(=O)(=O)c4ccc(N[C@H](CCN5CCOCC5)CSc5ccccc5)c(S(=O)(=O)C(F)(F)F)c4)cc3)CC2)C1 | 0.45µM | nt | nt | nt | nt | 0.32µM
CCNC(=S)N1CCC(C(=O)c2ccc(F)cc2)CC1 | ? | nt | i | i | i | i
Cc1nc(N2CCOCC2)c2c(C(=O)N3CCN(c4ccccc4F)CC3)c(C)oc2n1 | i | nt | nt | nt | nt | i
